Source: PubChem BioAssay
In the library only some 3.4% were active in any assay of this set; here they are far more common.
GPR151 ag: human GPR151 activation. AID 1508602. activation, % at 11.2 µM. PathHunter beta-arrestin GPR151 cells, luminescence. 650,000 compounds, 1% hits; in the data active = activation above about 4.9%;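 also: 0% = median of compound wells and 100% = cells with positive control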
TEAD-YAP inh: TEAD-YAP interaction inhibition; inhibition, % at 9.12 µM; 640,000 compounds, 1.4% hits; HEK-TIYL cells, TEAD-Gal4/YAP UAS-luciferase luminescence; in the data active = inhibition above about 32%;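 also: 0% = median of test compound wells and 100% = reference inhibitor wells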
MITF inh: blocks human microphthalmia-associated transcription factor; O75030; AlphaScreen MITF homodimerization, bead proximity signal; inhibition, % at 2.6 µM; 650,000 compounds, 0.91% hits; AID 1259374; in the data active = inhibition above about 50%;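 also: 0% = vehicle wells with protein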
FBW7 activator: human FBW7 E3 ligase activation, primary screen; AlphaScreen FBW7–phospho-cyclin E peptide binding, activator screen; 650,000 compounds, 0.13% hits; normalized activity (activation), % at 26.1 µM; in the data active = normalized activity above about 1.9%;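 also: purified mutant Fbw7 with reduced substrate affinity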
Target sequence (Q969H0 whole entry, looked up): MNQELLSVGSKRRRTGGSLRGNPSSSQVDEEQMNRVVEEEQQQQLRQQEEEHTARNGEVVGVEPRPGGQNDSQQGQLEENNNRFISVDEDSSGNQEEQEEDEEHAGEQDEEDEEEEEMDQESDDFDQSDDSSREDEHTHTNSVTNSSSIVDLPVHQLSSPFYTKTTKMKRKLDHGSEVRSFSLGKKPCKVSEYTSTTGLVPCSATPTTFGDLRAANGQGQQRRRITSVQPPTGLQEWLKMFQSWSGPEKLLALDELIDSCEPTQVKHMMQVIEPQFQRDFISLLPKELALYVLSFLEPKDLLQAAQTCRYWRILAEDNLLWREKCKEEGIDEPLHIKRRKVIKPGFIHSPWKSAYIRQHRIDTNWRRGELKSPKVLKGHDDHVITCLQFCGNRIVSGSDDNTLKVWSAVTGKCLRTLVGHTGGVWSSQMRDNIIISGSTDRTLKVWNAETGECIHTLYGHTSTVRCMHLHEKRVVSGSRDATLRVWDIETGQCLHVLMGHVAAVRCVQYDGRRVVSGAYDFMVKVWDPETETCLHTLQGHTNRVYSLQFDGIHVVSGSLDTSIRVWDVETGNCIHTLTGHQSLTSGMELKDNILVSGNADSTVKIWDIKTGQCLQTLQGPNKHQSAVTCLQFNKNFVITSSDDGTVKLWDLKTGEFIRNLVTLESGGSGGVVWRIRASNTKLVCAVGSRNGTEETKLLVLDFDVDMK
GPR151 conf act: confirmation of human GPR151 activators; shares compounds with GPR151 ag; 6,700 tested, under 10 active; AID 1508609; activation, % at 11.2 µM; GPR151 PathHunter beta-arrestin cells, luminescence, 90 min; % of EA-reagent control over plate median;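 active = mean percent activation across replicates above the confirmation screen cutoff of 4.91%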
GPR119 ag: GPR119 activation, counter-screen for GPR151 activators; GPR119 PathHunter beta-arrestin cells, luminescence, 90 min; 0 = compound-well median, 100 = enzyme-acceptor control; AID 1508611; shares compounds with GPR151 ag; activation, % at 11.2 µM; 6,700 compounds, 0.3% hits;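 active = mean percent activation in the counterscreen above 29.09%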;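 also: counterscreen on off-target GPR119 to flag nonselective hits from the GPR151 activator screen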
* marks the source's active call; other numbers are inactive results; ! = repeats disagree.

For CC(C)N1CCC(=NNC(=O)c2ccc(C(C)(C)C)cc2)CC1 the results were GPR151 ag 6.7*, TEAD-YAP inh 0, MITF inh -6, FBW7 activator 0, GPR151 conf act 2 and GPR119 ag -2.
CCOC(=O)c1cnc(SC2CC(=O)N(c3cccc(F)c3)C2=O)nc1N (stereo unspecified) was read as GPR151 ag 7.5*, TEAD-YAP inh 0, MITF inh -2, FBW7 activator 0, GPR151 conf act 0 and GPR119 ag 4.
Screening COc1ccc(C(=O)NC(C)(C)CC(C)(C)C)cc1[N+](=O)[O-] returned GPR151 ag 6.6*, TEAD-YAP inh -10, MITF inh 11, FBW7 activator 0, GPR151 conf act 0 and GPR119 ag 0.
`Oc1c(CN2CCOCC2)ccc2ccccc12` gave GPR151 ag 0, TEAD-YAP inh 5, MITF inh 13 and FBW7 activator 0.
Screening CCCCOc1ccc(C(=O)N/C(=C/c2ccc(Cl)cc2)C(N)=O)cc1 returned GPR151 ag 9.8*, TEAD-YAP inh 12, MITF inh -9, FBW7 activator 0, GPR151 conf act -1 and GPR119 ag 5.
N#C/C=C(\c1ccc(F)cc1)N1CCOCC1 was read as GPR151 ag 8.4*, TEAD-YAP inh 3, MITF inh -14, FBW7 activator 0, GPR151 conf act -1 and GPR119 ag -4.
For CN1CCN(c2ccccc2NC(=O)c2ccc([N+](=O)[O-])o2)CC1 the results were GPR151 ag 5.7*, TEAD-YAP inh 6, MITF inh -4, FBW7 activator 0, GPR151 conf act 0 and GPR119 ag -8.
For CCc1ccc(NC(=O)CN(c2cc(OC)ccc2OC)S(C)(=O)=O)cc1 the results were GPR151 ag -1, TEAD-YAP inh 3, MITF inh -21 and FBW7 activator 0.
COc1cc(C2C(C(=O)OC3CCCCC3)=C(C)NC3=C2C(=O)CC(C)(C)C3)cc(OC)c1OC (stereo unspecified) was read as GPR151 ag 12*, TEAD-YAP inh -5, MITF inh -9, FBW7 activator 0, GPR151 conf act 0 and GPR119 ag 6.
For COc1ccc(NC(=O)/C(C)=C/c2ccccc2)c(OC)c1 the results were GPR151 ag 0, TEAD-YAP inh -43, MITF inh 7 and FBW7 activator 0.
C/C(CC(=O)Nc1ccccc1Cl)=N\NC(=O)c1ccncc1 was read as GPR151 ag 9.1*, TEAD-YAP inh 9, MITF inh -2, FBW7 activator 0, GPR151 conf act -1 and GPR119 ag -10.
CC(=O)c1cccc(-c2nc(NCc3ccccc3)c3ncn(-c4ccsc4)c3n2)c1 was read as GPR151 ag 4, TEAD-YAP inh 14, MITF inh 7 and FBW7 activator 0.
O=S(=O)(Nc1nc2ccccc2n2nnnc12)c1ccc(F)cc1 was read as GPR151 ag 1, TEAD-YAP inh 8, MITF inh -5 and FBW7 activator 0.
Screening COc1ccccc1NS(=O)(=O)c1ccc(-c2ccccc2)cc1 returned GPR151 ag 1, TEAD-YAP inh 5, MITF inh 3 and FBW7 activator 0.
`N#C/C(=C\c1ccc(I)o1)c1ccccc1` gave GPR151 ag -1, TEAD-YAP inh -36, MITF inh 1 and FBW7 activator 0.
CC(C)(C)NC(=O)CN(C(=O)c1csnn1)c1ccc(F)cc1 was read as GPR151 ag -1, TEAD-YAP inh -2, MITF inh 10 and FBW7 activator 0.
CCN1C(=O)c2ccccc2S(=O)(=O)c2ccc(C(=O)N3CCCCC3)cc21 was read as GPR151 ag 0, TEAD-YAP inh 0, MITF inh -3 and FBW7 activator 0.
For CC1CN(C(=O)c2ccccc2C(F)(F)F)CC(C)O1 (stereo unspecified) the results were GPR151 ag 8.0*, TEAD-YAP inh 3, MITF inh -9, FBW7 activator 0, GPR151 conf act 1 and GPR119 ag 2.
`C=CCOc1ccc(/C=N/NC(=O)CSc2nc(C)cc(C)n2)cc1OCC` gave GPR151 ag 12*, TEAD-YAP inh 4, MITF inh 12, FBW7 activator 0, GPR151 conf act 1 and GPR119 ag 4.
Screening CCCCOc1ccc(C2C3=C(CC(C)(C)CC3=O)Nc3ncnn32)cc1OC (stereo unspecified) returned GPR151 ag 3, TEAD-YAP inh 1, MITF inh 4 and FBW7 activator 0.
`N#C/C(=C\c1ccc(Cl)c([N+](=O)[O-])c1)c1nn(CCO)c(N)c1C#N` gave GPR151 ag 0, TEAD-YAP inh 1, MITF inh 8 and FBW7 activator 0.
Screening CCOC(=O)c1sc(NC(=O)CSC2=NN3CCCC(=O)N=C3S2)c(C(=O)OCC)c1C returned GPR151 ag 5, TEAD-YAP inh 1, MITF inh 8 and FBW7 activator 0.
`COc1ccc(NC(=O)CN2C(=O)COc3ccc(C)cc32)cc1OC` gave GPR151 ag 6.0*, TEAD-YAP inh 6, MITF inh 6, FBW7 activator 0, GPR151 conf act 1 and GPR119 ag 10.
CCOc1ccc(NC(=O)CC2S/C(=N\N=C(/C)c3ccc(Cl)cc3)NC2=O)cc1 (stereo unspecified) was read as GPR151 ag 6.7*, TEAD-YAP inh 4, MITF inh 5, FBW7 activator 0, GPR151 conf act 0 and GPR119 ag -9.
Screening CC(=O)Nc1ccc(NC(=O)c2cnc(-c3ccccc3)s2)cc1 returned GPR151 ag 5.9*, TEAD-YAP inh -6, MITF inh 6, FBW7 activator 0, GPR151 conf act -1 and GPR119 ag -12.
C/C(=N\Nc1cc(N2CCOCC2)nc(C)n1)c1cccc([N+](=O)[O-])c1 was read as GPR151 ag 5.2*, TEAD-YAP inh -9, MITF inh 9, FBW7 activator 0, GPR151 conf act 1 and GPR119 ag 4.
Screening Cc1cccc(C(=O)N2CC(C)CC(C)C2)c1 (stereo unspecified) returned GPR151 ag 5.6*, TEAD-YAP inh 6, MITF inh 9, FBW7 activator 0, GPR151 conf act 1 and GPR119 ag 12.
`CCc1cc(C(=O)OC)c(NC(=S)Nc2c(C)n(C)n(-c3ccccc3)c2=O)s1` gave GPR151 ag 0, TEAD-YAP inh -1, MITF inh -12 and FBW7 activator 0.
For N#CCCN(Cc1cccnc1)C(=S)NC(=O)c1cccs1 the results were GPR151 ag 5.6*, TEAD-YAP inh 15, MITF inh 6, FBW7 activator 0, GPR151 conf act -2 and GPR119 ag -3.
`c1csc(-c2[nH]ncc2CNC2CCCCC2)c1` gave GPR151 ag 5.1*, TEAD-YAP inh 3, MITF inh -3, FBW7 activator 0, GPR151 conf act -1 and GPR119 ag -16.
